# The list is not random: actives were taken first. Their share in the collection is about 0.71%.
# RGS12 GoLoco inh – qHTS Assay for Inhibitors of RGS12 GoLoco Motif Activity (Red Fluorophore). Potency, µM (top dose mostly 61.6 µM), for inactives: at the top dose activity, negative = inhibition, usual class: inhibitors. Gai1:RGS12 GoLoco peptide FP, rhodamine, 10 min. Guanine nucleotide-binding protein G(i) subunit alpha-1 (Homo sapiens), P63096. 230,000 tested, 0.44% active; active means well fitted inhibition curve with a large enough effect, not every such curve was filed as active; inactive means no such curve, though single readings can be large or run the other way; further: on the % scale 0 is the no-effect control and ±100 the full control effect; nearly all actives have a fitted effect of over 30% in size
# BLM helicase inh – qHTS Assay for Inhibitors of Bloom's syndrome helicase (BLM); RecQ-like DNA helicase BLM (Homo sapiens), P54132; AID 2528, 2010; Potency, µM (series often up to 56.1 µM), for inactives: at the top dose activity change, negative = inhibition, usual class: inhibitors; recombinant BLM DNA unwinding, fluorescence dequenching; 350,000 tested, 0.2% active;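 further: plate controls were vehicle for no effect and no enzyme for full effect; nearly all actives have a fitted effect of over 35% in size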
# TexasRed fluor – Total Fluorescence Counterscreen for Inhibitors of the Interaction of Thyroid Hormone Receptor and Steroid Receptor Coregulator 2; TRb/SRC2 Texas Red total fluorescence interference; Potency, µM (series often up to 106 µM), for inactives: top-dose fluorescence change, negative = quenching; 280,000 tested, 0.29% active; AID 1479, 2009; active means well fitted curve in either direction with a large enough effect; inconclusive means small, poorly fitted or top-dose-only effect; further: on the % scale 0 is the no-effect control and ±100 the full control effect
#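 Flags fluorescent or light-absorbing compounds by total fluorescence, S + 2P, at 555 nm excitation and 632 nm emission. Mixture: 20 nM Texas Red SRC2 peptide, 0.6 uM human TRb LBD, 1 uM T3, 5% DMSO; compound exposure 5 h at ambient temperature.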
# RECQ1 inh-1 – qHTS Assay for Inhibitors of RecQ-Like Dna Helicase 1 (RECQ1); AID 2549, 2010; Potency, µM (series often up to 57.3 µM), for inactives: at the highest dose activity, negative = inhibition, actives largely listed as inhibitors; 240,000 tested, 0.54% active; RECQ1 DNA unwinding, red fluorescence kinetic read; ATP-dependent DNA helicase Q1 (Homo sapiens), P46063;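 further: plate controls were vehicle for no effect and no enzyme for full effect; nearly all actives have a fitted effect of over 30% in size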
# Target sequence (P46063 whole entry, looked up): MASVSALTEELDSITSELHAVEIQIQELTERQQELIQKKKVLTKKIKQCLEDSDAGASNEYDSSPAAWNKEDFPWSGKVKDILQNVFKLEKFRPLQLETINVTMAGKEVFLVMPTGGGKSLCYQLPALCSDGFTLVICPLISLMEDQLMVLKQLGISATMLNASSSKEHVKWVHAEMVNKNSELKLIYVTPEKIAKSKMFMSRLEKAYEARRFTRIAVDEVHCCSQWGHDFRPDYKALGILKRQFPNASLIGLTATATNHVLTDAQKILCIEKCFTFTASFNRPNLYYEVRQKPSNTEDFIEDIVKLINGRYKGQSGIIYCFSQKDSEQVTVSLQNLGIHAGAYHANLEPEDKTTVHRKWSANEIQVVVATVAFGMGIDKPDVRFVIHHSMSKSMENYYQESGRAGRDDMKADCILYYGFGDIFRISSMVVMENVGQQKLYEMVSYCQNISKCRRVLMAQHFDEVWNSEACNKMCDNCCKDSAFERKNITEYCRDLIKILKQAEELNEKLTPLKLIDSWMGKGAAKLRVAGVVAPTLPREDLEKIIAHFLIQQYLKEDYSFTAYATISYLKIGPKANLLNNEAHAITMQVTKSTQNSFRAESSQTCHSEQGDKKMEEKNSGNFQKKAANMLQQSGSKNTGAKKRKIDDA
#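 50 nM RECQ1T1 preincubated 15 min with compound in Tris pH 8.0 buffer with MgCl2, DTT, Tween-20 and 2.5 ug/ml poly(dI-dC); started with 200 nM TAMRA/BHQ-2 forked duplex and 2 mM ATP. Unwinding read as fluorescence (525/598 nm), two reads 2 h apart.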
# ERG-DNA inh – qHTS for Small Molecule Inhibitors of the ERG Ets/DNA interaction | Transcriptional regulator ERG (Homo sapiens), P11308 | fluorescence polarization, His-ERG Ets domain / labelled DNA | Potency, µM (titrated, usually from 76.9 µM), for the others: at the highest dose FP activity, negative = inhibition, hits mostly inhibitors | 370,000 tested, 0.028% active | AID 624246, 2012; active means well fitted inhibition curve with a large enough effect in the polarisation, with a control signal flat; inconclusive means small, poorly fitted or top-dose-only effect, or effect the other way, or a change in a side signal; inactive means no such curve, though single readings can be large or run the other way; the % refers to the polarisation;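 further: polarization taken with two DNA probes labelled with fluorescein and Texas red; % of control where 0% means no effect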
#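 His-tagged ERG Ets domain (1 uM in the protein solution; 300mM KCl, 50mM Tris-HCl, 1mM EDTA, 1mM DTT, pH 7.5) received compound, then a probe mix of 5 nM fluorescein-DNA and 100nM Texas-615-DNA. Fluorescence polarization was read for both dyes.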
# TRb-SRC2 inh – qHTS for Inhibitors of the Interaction of Thyroid Hormone Receptor and Steroid Receptor Coregulator 2. Thyroid hormone receptor beta (Homo sapiens), P10828. TRbeta-SRC2 peptide binding, fluorescence polarization; receptor liganded with 1 µM T3. Potency, µM (highest dose often 106 µM), inactives show at the highest dose activity change, negative = inhibition, hits mostly inhibitors. 280,000 tested, 0.065% active. AID 1469, 2008;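 further: plate controls were bound peptide for no effect and peptide without receptor for full effect; nearly all actives have a fitted effect of over 50% in size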
#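 Compounds were added to 0.6 uM TRb ligand-binding domain and 20 nM Texas Red-labeled SRC2 peptide in Tris buffer containing 1 uM T3, incubated 5 hr at ambient temperature, then read by fluorescence polarization.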
# RECQ1 inh conf – Confirmation qHTS Assay for Inhibitors of RecQ-Like Dna Helicase 1 (RECQ1); Potency, µM (titrated, usually from 229 µM), inactives show top-dose activity change, negative = inhibition, most hits filed as inhibitors; shares compounds with RECQ1 inh-1; AID 2708, 2010; RECQ1 helicase DNA unwinding, fluorescence; 610 tested, 28% active; further: on the % scale 0 is the no-effect control and ±100 the full control effect; nearly all actives have a fitted effect of over 45% in size
# ADP FP counter – Counterscreen for RECQ1 Inhibitors: ADP Fluorescence Polarization Displacement Assay | shares compounds with RECQ1 inh-1 | ADP fluorescence polarization displacement counterscreen | Potency, µM (titrated, usually from 228 µM), for inactives: at the top dose activity change, negative = inhibition, actives largely listed as inhibitors | 530 tested, 27% active | AID 2711, 2010; further: on the % scale 0 is the no-effect control and ±100 the full control effect; nearly all actives have a fitted effect of over 45% in size
# RECQ1 inh-2 – Confirmation qHTS Assay for Inhibitors of RecQ-Like Dna Helicase 1 (RECQ1) - Round 2 Cherry Picks; Potency, µM (titrated, usually from 119 µM), inactives show at the top dose activity, negative = inhibition, most hits filed as inhibitors; recombinant RECQ1 DNA unwinding, red fluorescence; AID 504841, 2011; shares compounds with RECQ1 inh-1; 1,100 tested, 15% active; further: on the % scale 0 is the no-effect control and ±100 the full control effect; nearly all actives have a fitted effect of over 50% in size
# * marks the source's active call; other numbers are inactive results; i = inactive; ? = inconclusive; nt = no result shown; [ ] = dose if it differs, or a comment. Unless noted, the call rests on the fitted dose curve; in most records, active means well fitted curve in the direction sought with a large enough effect; inconclusive means small, poorly fitted or top-dose-only effect, or another doubt; inactive means no such curve, though single readings can be large; an effect the other way counts as inactive or inconclusive. Potency means the concentration at half of the fitted maximal effect.
SMILES,RGS12 GoLoco inh,BLM helicase inh,TexasRed fluor,RECQ1 inh-1,ERG-DNA inh,TRb-SRC2 inh,RECQ1 inh conf,ADP FP counter,RECQ1 inh-2
Cc1ccc(S(=O)(=O)N(CC(=O)Nc2cccc(N(C)S(C)(=O)=O)c2)c2ccc(Cl)c(Cl)c2)cc1,-8%,-12%,-4%,7.1µM*,nt,0%,?,6%[91.9 µM],-9%
O=C(CSc1n[nH]c(-c2ccc(S(=O)(=O)N3CCCCC3)cc2)n1)Nc1nccs1,1%,-6%,-2%,i,nt,1%,-6%,25%,nt
Cc1ccc(C)c(N2C(=N)S/C(=C\c3ccc(-c4ccccc4C(=O)O)o3)C2=O)c1,5%,-4%,-7%,-8%,1%,7%,nt,nt,nt
O=C(c1ccccc1)N1CCC(c2nc(-c3ccc(S(=O)(=O)N4CCOCC4)cc3)no2)CC1,10%,-4%,-1%,i,5%,3%,nt,nt,nt
CCOC(=O)/C=C/C(=O)OCC(=O)Nc1ccc(OC)c(Cl)c1,-3%,0%,0%,-20%,2%,-5%,nt,nt,nt
CCC(=Nc1ccc(N)cc1)C1=C(O)C(C(=O)OC)C(C)(C)CC1=O (configuration not stated),nt,?,45µM*[fluorescent],?,nt,28µM*,nt,nt,-6%
O=c1/c(=C/c2ccc(O)c([N+](=O)[O-])c2)sc2nc3ccccc3n12,1%,-2%,-2%,0%,-2%,-3%,nt,nt,nt
Cc1cccc(C(=O)Nc2ccc(N3CC=C(c4ccccc4C)CC3)c(C(=O)O)c2)c1,nt,3%,-3%,nt,12%,2%,nt,nt,nt
CC(=O)c1cccc(N(C(=O)c2cnccn2)C(C(=O)NCc2ccccc2)c2ccco2)c1 (configuration not stated),6%,-3%,2%,40µM*,1%,-15%,nt,nt,-8%
Cc1ccc(-c2nc3c(c(=O)[nH]c(=O)n3Cc3ccccc3)n2Cc2ccccc2)o1,34%,-5%,-5%,-16%,-4%,-2%,nt,nt,nt
O=C(COc1ccc2c(c1)CCC2)N1CCN(c2cccc(C(F)(F)F)c2)CC1,-1%,-6%,1%[53 µM],35µM*,-1%,-5%[53 µM],nt,nt,-14%
COC(=O)C1=C(C)N2C(=O)CSC2=NC1c1ccc2c(c1)OCO2 (configuration not stated),58%,-6%,?,?,52%,?,nt,nt,-16%
O=C(O)CCC(=O)c1cccc2ccccc12,7%,0%,-3%,-1%,-1%,-9%,nt,nt,nt
